Measured values from PMC7862700, “An all-to-all approach to the identification of sequence-specific readers for epigenetic DNA modifications on cytosine”.

Experiments:
Assay in all cases: DAPPL (digital affinity profiling via proximity ligation, sequencing); 10 mM Tris-HCl pH 7.5, 50 mM NaCl, 1 mM DTT, 4% glycerol, room temperature, 30 min; GST-TFs on glutathione beads, 16-mer random dsDNA library, 0.1% formaldehyde crosslink after washing; high values mean tight binding
FLI1 = target: T1, FLI1 (Homo sapiens, UniProt Q01543 1-452); conditions: protein: recombinant; tags: N-terminal GST; dsDNA, one strand shown
T1 sequence: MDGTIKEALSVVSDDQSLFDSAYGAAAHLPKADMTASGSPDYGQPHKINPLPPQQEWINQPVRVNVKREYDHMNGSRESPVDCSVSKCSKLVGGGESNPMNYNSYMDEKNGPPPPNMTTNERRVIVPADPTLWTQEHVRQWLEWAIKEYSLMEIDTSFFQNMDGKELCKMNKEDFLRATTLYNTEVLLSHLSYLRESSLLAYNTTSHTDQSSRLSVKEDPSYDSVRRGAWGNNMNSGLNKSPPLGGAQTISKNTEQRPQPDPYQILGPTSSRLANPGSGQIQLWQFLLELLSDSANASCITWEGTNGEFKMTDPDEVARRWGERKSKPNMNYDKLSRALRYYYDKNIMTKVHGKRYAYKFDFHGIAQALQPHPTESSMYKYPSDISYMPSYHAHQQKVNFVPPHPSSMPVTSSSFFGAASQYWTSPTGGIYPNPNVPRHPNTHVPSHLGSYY
Summary of the method: (§1)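 Yeast served to express human transcription factors as GST fusions, which were then captured on glutathione beads and labelled with DNA barcodes. Pooled with a tag-only sample, they were incubated with 200 nmole of a 16-mer random double-stranded DNA library for 30 min at room temperature in Tris/NaCl/DTT/glycerol buffer, washed, crosslinked with 0.1% formaldehyde, ligated by proximity, amplified by PCR and sequenced. Dividing each hexamer's read frequency for a factor by its frequency for the tag-only sample gives the binding signal.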

ELK1 = target: T2, ELK1 (Homo sapiens, UniProt P19419 1-428); conditions: protein: recombinant; tags: N-terminal GST; dsDNA, one strand shown
T2 sequence: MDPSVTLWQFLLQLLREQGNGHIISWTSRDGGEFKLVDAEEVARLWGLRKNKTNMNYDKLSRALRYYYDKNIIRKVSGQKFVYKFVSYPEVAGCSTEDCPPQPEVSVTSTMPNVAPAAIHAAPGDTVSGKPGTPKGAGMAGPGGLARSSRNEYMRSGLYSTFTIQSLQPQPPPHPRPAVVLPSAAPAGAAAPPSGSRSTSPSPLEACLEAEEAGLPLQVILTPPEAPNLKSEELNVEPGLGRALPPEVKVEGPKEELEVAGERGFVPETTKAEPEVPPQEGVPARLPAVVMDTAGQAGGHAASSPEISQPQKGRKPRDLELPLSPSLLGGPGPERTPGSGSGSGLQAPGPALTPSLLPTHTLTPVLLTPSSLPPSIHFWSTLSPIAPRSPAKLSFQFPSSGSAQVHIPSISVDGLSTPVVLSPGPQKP
Summary of the method: as §1

GABPA = target: T3, GABPA (Homo sapiens, UniProt Q06546 1-454); conditions: protein: recombinant; tags: N-terminal GST; dsDNA, one strand shown
T3 sequence: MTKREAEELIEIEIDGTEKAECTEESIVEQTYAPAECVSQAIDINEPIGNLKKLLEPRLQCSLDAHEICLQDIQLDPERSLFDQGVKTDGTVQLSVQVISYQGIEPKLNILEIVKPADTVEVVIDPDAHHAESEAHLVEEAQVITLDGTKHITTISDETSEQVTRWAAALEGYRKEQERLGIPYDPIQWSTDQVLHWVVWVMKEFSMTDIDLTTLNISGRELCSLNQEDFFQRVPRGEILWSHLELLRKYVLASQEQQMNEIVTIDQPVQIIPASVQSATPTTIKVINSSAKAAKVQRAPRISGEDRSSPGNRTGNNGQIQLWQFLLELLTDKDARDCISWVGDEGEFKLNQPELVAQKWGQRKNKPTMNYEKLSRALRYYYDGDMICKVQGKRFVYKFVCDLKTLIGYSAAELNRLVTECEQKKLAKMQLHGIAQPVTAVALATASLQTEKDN
Summary of the method: as §1

ERG = target: T4, ERG (Homo sapiens, UniProt P11308 1-479); conditions: protein: recombinant; tags: N-terminal GST; dsDNA, one strand shown
T4 sequence: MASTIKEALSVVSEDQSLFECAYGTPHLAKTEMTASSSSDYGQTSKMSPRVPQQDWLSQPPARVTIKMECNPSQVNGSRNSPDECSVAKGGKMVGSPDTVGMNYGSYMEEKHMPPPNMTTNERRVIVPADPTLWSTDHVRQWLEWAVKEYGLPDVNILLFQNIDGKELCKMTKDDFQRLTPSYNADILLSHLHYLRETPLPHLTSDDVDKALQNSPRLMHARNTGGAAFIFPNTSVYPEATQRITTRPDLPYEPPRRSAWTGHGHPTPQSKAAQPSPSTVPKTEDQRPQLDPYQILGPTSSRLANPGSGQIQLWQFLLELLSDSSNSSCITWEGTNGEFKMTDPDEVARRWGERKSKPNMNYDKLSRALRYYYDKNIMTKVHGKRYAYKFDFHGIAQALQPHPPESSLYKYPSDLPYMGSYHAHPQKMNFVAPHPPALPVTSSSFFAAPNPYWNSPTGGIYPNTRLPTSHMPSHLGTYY
Summary of the method: as §1

ELF1 = ELF1 (Homo sapiens, UniProt P32519 1-619); conditions: protein: recombinant; tags: N-terminal GST; dsDNA, one strand shown
Summary of the method: as §1

EHF = target: T5, EHF (Homo sapiens, UniProt Q9NZC4 1-300); conditions: protein: recombinant; tags: N-terminal GST; dsDNA, one strand shown
T5 sequence: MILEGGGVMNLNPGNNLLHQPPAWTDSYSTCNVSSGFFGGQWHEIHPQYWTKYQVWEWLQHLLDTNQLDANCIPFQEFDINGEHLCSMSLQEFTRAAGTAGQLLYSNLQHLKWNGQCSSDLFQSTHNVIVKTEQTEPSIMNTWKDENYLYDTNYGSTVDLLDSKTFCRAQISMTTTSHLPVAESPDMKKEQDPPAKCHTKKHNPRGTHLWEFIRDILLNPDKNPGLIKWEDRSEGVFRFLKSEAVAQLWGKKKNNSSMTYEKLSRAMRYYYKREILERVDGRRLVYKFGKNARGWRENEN
Summary of the method: as §1

SPI1 = SPI1 (Homo sapiens, UniProt P17947 1-270); conditions: protein: recombinant; tags: N-terminal GST; dsDNA, one strand shown
Summary of the method: as §1

SPIB = SPIB (Homo sapiens, UniProt Q01892 1-262); conditions: protein: recombinant; tags: N-terminal GST; dsDNA, one strand shown
Summary of the method: as §1

ELK3 = target: T6, ELK3 (Homo sapiens, UniProt P41970 1-407); conditions: protein: recombinant; tags: N-terminal GST; dsDNA, one strand shown
T6 sequence: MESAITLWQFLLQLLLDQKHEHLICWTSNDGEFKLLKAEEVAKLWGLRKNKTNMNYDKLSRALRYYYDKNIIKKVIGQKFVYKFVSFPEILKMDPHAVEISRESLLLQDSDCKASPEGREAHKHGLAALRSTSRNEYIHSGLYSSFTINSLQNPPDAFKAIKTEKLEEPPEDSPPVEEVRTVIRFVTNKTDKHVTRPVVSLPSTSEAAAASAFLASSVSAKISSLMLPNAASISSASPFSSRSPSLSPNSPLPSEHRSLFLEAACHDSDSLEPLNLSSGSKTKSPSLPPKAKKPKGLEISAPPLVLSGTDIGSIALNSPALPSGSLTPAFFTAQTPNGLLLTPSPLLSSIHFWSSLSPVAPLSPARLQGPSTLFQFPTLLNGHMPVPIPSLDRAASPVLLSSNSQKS
Summary of the method: as §1

FEV = target: T7, FEV (Homo sapiens, UniProt Q99581 1-238); conditions: protein: recombinant; tags: N-terminal GST; dsDNA, one strand shown
T7 sequence: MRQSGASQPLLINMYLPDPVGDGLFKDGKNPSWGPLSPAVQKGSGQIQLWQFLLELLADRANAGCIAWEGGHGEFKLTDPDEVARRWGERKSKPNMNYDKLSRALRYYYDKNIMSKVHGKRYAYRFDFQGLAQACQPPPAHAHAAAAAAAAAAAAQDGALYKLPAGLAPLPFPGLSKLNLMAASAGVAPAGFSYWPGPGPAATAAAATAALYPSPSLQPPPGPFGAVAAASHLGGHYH
Summary of the method: as §1

ETV5 = ETV5 (Homo sapiens, UniProt P41161 1-510); conditions: protein: recombinant; tags: N-terminal GST; dsDNA, one strand shown
Summary of the method: as §1

HSF1 = HSF1 (Homo sapiens, UniProt Q00613 1-529); conditions: protein: recombinant; tags: N-terminal GST; chain copies: 3; dsDNA, one strand shown
Summary of the method: as §1

SPIC = target: T8, SPIC (Homo sapiens, UniProt Q8N5J4 1-248); conditions: protein: recombinant; tags: N-terminal GST; dsDNA, one strand shown
T8 sequence: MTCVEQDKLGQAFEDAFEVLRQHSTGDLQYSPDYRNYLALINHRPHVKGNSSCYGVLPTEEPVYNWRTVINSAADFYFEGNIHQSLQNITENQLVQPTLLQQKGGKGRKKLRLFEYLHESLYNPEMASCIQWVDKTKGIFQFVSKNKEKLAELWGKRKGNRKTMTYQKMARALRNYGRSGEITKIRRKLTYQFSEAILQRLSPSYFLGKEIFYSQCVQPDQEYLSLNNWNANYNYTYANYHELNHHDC
Summary of the method: as §1

ELF4 = ELF4 (Homo sapiens, UniProt Q99607 1-663); conditions: protein: recombinant; tags: N-terminal GST; dsDNA, one strand shown
Summary of the method: as §1

ELK4 = target: T9, ELK4 (Homo sapiens, UniProt P28324-2 1-405); conditions: protein: recombinant; tags: N-terminal GST; dsDNA, one strand shown
T9 sequence: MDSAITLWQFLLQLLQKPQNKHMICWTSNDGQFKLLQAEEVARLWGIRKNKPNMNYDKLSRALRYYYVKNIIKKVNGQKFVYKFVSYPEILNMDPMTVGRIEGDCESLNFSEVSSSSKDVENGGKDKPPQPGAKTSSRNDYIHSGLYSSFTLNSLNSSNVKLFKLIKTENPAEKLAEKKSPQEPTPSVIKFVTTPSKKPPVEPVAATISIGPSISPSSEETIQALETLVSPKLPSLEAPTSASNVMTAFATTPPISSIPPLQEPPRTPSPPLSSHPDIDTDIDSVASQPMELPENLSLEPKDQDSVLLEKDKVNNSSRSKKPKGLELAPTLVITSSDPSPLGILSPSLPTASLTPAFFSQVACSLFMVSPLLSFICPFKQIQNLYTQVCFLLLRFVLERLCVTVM
Summary of the method: as §1

ETV2 = target: T10, ETV2 (Homo sapiens, UniProt O00321 1-342); conditions: protein: recombinant; tags: N-terminal GST; dsDNA, one strand shown
T10 sequence: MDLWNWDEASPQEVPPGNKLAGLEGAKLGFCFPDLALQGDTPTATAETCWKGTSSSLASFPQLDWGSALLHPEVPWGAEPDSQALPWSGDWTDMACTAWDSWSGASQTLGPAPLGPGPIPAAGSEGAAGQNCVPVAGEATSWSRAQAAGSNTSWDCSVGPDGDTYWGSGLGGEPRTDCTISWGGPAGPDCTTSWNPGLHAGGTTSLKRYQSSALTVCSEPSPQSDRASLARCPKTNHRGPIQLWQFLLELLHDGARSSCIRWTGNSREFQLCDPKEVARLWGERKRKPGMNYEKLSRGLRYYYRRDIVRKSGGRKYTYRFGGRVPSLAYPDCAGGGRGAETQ
Summary of the method: as §1

ELF3 = target: T11, ELF3 (Homo sapiens, UniProt P78545 1-371); conditions: protein: recombinant; tags: N-terminal GST; dsDNA, one strand shown
T11 sequence: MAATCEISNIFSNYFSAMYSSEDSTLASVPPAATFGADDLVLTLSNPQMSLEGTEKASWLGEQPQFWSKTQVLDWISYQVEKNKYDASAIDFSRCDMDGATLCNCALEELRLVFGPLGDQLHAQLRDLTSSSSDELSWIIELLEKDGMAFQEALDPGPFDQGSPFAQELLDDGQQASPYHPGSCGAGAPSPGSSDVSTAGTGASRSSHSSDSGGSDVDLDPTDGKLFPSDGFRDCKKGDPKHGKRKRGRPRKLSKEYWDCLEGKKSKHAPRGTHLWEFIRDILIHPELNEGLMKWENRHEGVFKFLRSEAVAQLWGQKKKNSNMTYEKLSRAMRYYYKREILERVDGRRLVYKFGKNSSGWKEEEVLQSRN
Summary of the method: as §1

CRX = CRX (Homo sapiens, UniProt O43186 1-299); conditions: protein: recombinant; tags: N-terminal GST; dsDNA, one strand shown
Summary of the method: as §1

ETV1 = ETV1 (Homo sapiens, UniProt P50549 1-477); conditions: protein: recombinant; tags: N-terminal GST; dsDNA, one strand shown
Summary of the method: as §1

ELF4, sequence (Q99607 whole entry): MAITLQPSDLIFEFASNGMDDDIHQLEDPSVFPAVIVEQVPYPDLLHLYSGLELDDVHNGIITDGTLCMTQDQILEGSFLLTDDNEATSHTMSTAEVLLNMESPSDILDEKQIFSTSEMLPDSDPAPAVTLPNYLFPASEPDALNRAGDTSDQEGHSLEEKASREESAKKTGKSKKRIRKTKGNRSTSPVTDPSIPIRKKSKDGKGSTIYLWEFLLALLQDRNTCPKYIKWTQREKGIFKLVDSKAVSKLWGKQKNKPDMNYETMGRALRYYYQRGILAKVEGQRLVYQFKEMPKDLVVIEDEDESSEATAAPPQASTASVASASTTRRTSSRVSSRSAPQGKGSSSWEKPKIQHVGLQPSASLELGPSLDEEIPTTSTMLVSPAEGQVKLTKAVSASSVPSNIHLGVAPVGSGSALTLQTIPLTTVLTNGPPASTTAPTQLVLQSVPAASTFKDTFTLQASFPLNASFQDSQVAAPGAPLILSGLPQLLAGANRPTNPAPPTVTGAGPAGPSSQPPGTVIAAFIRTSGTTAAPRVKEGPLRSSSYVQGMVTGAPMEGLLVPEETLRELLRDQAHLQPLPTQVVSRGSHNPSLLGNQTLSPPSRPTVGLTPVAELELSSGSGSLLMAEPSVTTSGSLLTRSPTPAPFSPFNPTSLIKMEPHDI
ETV1, sequence (P50549 whole entry): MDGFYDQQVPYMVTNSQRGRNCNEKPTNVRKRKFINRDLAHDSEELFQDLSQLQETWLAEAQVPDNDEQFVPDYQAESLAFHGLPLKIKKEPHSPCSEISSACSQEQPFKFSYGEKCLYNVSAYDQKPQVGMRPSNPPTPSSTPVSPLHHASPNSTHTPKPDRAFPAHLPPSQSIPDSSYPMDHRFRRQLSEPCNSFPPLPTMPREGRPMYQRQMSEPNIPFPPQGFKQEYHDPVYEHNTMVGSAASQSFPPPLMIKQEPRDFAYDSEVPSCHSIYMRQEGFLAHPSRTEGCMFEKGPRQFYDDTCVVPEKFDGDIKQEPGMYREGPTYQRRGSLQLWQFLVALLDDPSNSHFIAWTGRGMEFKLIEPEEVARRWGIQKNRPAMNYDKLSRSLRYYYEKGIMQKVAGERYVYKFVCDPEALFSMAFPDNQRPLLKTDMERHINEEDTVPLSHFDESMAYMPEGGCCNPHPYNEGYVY
CRX, sequence (O43186 whole entry): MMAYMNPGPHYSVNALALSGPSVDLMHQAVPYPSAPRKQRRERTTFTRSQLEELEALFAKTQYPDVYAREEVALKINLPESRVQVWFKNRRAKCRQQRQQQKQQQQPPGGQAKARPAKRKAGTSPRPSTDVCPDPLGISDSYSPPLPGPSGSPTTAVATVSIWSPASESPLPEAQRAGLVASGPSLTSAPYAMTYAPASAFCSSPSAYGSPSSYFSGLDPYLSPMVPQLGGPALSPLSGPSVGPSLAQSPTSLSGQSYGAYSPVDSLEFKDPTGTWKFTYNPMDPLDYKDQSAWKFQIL
ELF1, sequence (P32519 whole entry): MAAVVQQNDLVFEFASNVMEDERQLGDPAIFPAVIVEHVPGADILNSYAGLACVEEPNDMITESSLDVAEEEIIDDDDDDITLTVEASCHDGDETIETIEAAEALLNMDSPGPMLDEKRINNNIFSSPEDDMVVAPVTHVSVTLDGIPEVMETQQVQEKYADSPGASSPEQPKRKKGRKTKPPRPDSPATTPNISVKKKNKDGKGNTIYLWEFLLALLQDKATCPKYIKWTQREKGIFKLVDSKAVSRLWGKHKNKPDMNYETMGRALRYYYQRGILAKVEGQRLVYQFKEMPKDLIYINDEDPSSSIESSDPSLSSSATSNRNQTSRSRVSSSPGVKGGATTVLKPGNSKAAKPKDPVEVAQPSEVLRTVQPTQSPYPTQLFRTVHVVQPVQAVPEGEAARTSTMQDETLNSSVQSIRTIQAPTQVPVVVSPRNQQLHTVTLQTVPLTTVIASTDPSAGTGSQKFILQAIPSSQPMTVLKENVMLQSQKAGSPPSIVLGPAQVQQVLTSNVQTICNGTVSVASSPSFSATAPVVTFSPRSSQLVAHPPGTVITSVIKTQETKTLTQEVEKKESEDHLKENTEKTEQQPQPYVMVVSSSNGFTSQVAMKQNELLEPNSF
SPIB, sequence (Q01892 whole entry): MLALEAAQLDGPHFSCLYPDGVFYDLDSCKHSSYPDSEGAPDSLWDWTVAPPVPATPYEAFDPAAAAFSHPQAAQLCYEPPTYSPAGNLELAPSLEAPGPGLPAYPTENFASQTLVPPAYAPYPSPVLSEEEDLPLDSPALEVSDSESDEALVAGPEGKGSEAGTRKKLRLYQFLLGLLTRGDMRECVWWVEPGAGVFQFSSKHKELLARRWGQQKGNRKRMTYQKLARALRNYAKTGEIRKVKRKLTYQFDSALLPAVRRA
HSF1, sequence (Q00613 whole entry): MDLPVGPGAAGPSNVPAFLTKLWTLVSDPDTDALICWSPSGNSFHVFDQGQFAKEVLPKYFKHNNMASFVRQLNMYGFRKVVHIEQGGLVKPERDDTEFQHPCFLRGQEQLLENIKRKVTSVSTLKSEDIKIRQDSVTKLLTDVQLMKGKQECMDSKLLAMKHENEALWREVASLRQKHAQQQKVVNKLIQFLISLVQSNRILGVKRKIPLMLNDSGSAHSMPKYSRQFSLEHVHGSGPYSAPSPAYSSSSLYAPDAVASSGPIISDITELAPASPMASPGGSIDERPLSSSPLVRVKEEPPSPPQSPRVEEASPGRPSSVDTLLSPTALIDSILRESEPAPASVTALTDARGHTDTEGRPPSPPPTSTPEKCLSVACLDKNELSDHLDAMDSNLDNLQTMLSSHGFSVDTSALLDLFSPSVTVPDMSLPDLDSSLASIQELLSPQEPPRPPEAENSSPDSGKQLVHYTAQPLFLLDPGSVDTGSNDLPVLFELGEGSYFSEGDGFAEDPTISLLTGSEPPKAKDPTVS
ETV5, sequence (P41161 whole entry): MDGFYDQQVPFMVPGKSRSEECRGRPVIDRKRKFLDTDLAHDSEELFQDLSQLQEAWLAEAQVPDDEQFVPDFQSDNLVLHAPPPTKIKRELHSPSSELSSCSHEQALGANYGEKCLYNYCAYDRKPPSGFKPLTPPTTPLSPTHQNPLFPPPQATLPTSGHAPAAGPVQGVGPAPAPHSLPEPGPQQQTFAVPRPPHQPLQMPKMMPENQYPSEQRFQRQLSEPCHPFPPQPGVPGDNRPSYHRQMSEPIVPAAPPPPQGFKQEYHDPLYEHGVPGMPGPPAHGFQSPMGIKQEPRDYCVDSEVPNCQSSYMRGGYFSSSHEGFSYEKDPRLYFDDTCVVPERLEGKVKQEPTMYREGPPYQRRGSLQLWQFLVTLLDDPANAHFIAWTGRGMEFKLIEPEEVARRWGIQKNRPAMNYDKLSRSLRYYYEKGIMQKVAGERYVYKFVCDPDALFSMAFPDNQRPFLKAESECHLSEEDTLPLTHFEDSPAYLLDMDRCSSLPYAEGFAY

With TCTCTA the binding signal (FLI1) was 1.21 fold enrichment (6-mer frequency, TF over GST control), the binding signal (ELK1) was 1.31 fold enrichment (6-mer frequency, TF over GST control) and the binding signal (GABPA) was 1.23 fold enrichment (6-mer frequency, TF over GST control). The binding signal (ERG) was 1.36 fold enrichment (6-mer frequency, TF over GST control), the binding signal (ELF1) was 1.36 fold enrichment (6-mer frequency, TF over GST control) and the binding signal (EHF) was 1.34 fold enrichment (6-mer frequency, TF over GST control). The binding signal (SPI1) was 1.26 fold enrichment (6-mer frequency, TF over GST control), the binding signal (SPIB) was 1.33 fold enrichment (6-mer frequency, TF over GST control) and the binding signal (ELK3) was 1.22 fold enrichment (6-mer frequency, TF over GST control). The binding signal (FEV) was 1.32 fold enrichment (6-mer frequency, TF over GST control), the binding signal (ETV5) was 1.21 fold enrichment (6-mer frequency, TF over GST control) and the binding signal (HSF1) was 1.74 fold enrichment (6-mer frequency, TF over GST control). For the same sequence, the binding signal (SPIC) was 1.38 fold enrichment (6-mer frequency, TF over GST control), the binding signal (ELF4) was 1.25 fold enrichment (6-mer frequency, TF over GST control) and the binding signal (ELK4) was 1.22 fold enrichment (6-mer frequency, TF over GST control). The binding signal (ETV2) was 1.24 fold enrichment (6-mer frequency, TF over GST control), the binding signal (ELF3) was 1.28 fold enrichment (6-mer frequency, TF over GST control) and the binding signal (CRX) was 1.56 fold enrichment (6-mer frequency, TF over GST control). The binding signal (ETV1) was 1.2 fold enrichment (6-mer frequency, TF over GST control).
